Results taken from PubChem BioAssay AID1159580 (chemical genetic matrix, 2015).
Out of some 5,500 compounds screened, about 2,000 (36%) were called active. About 18% were inconclusive and are not listed. Cut-off read from the data, not from the text of the source: active = normalized growth mostly below about 0.91 (no sharp cut-off); inconclusive = no clear call, values can overlap the other calls; inactive = mostly above about 0.92. The list shows a part of the results.

Experiment: chemical genetic growth profiling, strain panel (AID 1159580);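 note: tested at 20 µM; growth read once vehicle control cultures reached saturation at 30 °C; 1 = growth at the plate median or of vehicle wells; lower values mean less growth of the strain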
Settings: growth OD

Measured: normalized growth

O=C(O)[C@H](O)[C@@](O)(Cc1ccc(O)cc1)C(=O)O
inactive: S. cerevisiae deletion strains, locus YJR066W, strain TOR1, active compounds read low 0.995 | S. cerevisiae deletion strains, locus YJR075W, strain HOC1, active compounds read low 1.03 | S. cerevisiae deletion strains, locus YKL009W, strain mrt4, active compounds read low 1.07 | S. cerevisiae deletion strains, locus YKL068W, active compounds read low 1 | S. cerevisiae deletion strains, locus YKL085W, strain MDH1 (second series), active compounds read low 1.02 | S. cerevisiae deletion strains, locus YKL085W, strain MDH1, active compounds read low 1.02 | S. cerevisiae deletion strains, locus YKL160W, strain elf1, active compounds read low 1.01 | S. cerevisiae deletion strains, locus YKL190W, strain CNB1, active compounds read low 1.02 | S. cerevisiae deletion strains, locus YKR001C, strain vps1, active compounds read low 1.02 | S. cerevisiae deletion strains, locus YKR026C, strain gcn3, active compounds read low 1 | S. cerevisiae deletion strains, locus YKR091W, strain srl3, active compounds read low 1 | S. cerevisiae deletion strains, locus YLL001W, strain dnm1, active compounds read low 1.03 | S. cerevisiae deletion strains, locus YLL026W, active compounds read low 1 | S. cerevisiae deletion strains, locus YLL041C, strain sdh2, active compounds read low 1 | S. cerevisiae deletion strains, locus YLR027C, strain aat2, active compounds read low 1.01 | S. cerevisiae deletion strains, locus YLR039C, strain RIC1, active compounds read low 1.13 | S. cerevisiae deletion strains, locus YLR058C, strain SHM2, active compounds read low 1.04 | S. cerevisiae deletion strains, locus YLR102C, strain apc9, active compounds read low 0.994 | S. cerevisiae deletion strains, locus YLR113W, strain HOG1, active compounds read low 1 | S. cerevisiae deletion strains, locus YLR221C, strain rsa3, active compounds read low 1.03 | S. cerevisiae deletion strains, locus YLR258W, strain gsy2, active compounds read low 1.01 | S. cerevisiae deletion strains, locus YLR262C, strain YPT6 (second series), active compounds read low 1.03 | S. cerevisiae deletion strains, locus YLR268W, strain sec22, active compounds read low 1.04 | S. cerevisiae deletion strains, locus YLR320W, strain mms22, active compounds read low 1.03 | S. cerevisiae deletion strains, locus YLR330W, strain CHS5, active compounds read low 1.02 | S. cerevisiae deletion strains, locus YLR342W, strain FKS1 (second series), active compounds read low 1.09 | S. cerevisiae deletion strains, locus YLR342W, strain FKS1, active compounds read low 1.01 | S. cerevisiae deletion strains, locus YLR357W, strain rsc2, active compounds read low 1.01 | S. cerevisiae deletion strains, locus YLR370C, strain arc18, active compounds read low 1.01 | S. cerevisiae deletion strains, locus YLR371W, strain rom2, active compounds read low 1 | S. cerevisiae deletion strains, locus YLR384C, strain iki3, active compounds read low 1.01 | S. cerevisiae deletion strains, locus YLR418C, strain cdc73, active compounds read low 1.01 | S. cerevisiae deletion strains, locus YML016C, strain PPZ1, active compounds read low 1.01 | S. cerevisiae deletion strains, locus YML032C, strain rad52, active compounds read low 1.01 | S. cerevisiae deletion strains, locus YML120C, strain ndi1, active compounds read low 1 | S. cerevisiae deletion strains, locus YML124C, strain tub3, active compounds read low 1.01 | S. cerevisiae deletion strains, locus YMR058W, strain fet3, active compounds read low 1.02 | S. cerevisiae deletion strains, locus YMR078C, strain ctf18, active compounds read low 0.982 | S. cerevisiae deletion strains, locus YMR125W, strain sto1, active compounds read low 1.01 | S. cerevisiae deletion strains, locus YMR129W, active compounds read low 1.01 | S. cerevisiae deletion strains, locus YMR205C, strain PFK2, active compounds read low 1.02 | S. cerevisiae deletion strains, locus YMR223W, strain ubp8, active compounds read low 1.01 | S. cerevisiae deletion strains, locus YMR231W, strain pep5, active compounds read low 0.998 | S. cerevisiae deletion strains, locus YMR263W, strain SAP30, active compounds read low 1.02 | S. cerevisiae deletion strains, locus YMR307W, strain GAS1, active compounds read low 1.04 | S. cerevisiae deletion strains, locus YNL067W, strain RPL9B, active compounds read low 1.02 | S. cerevisiae deletion strains, locus YNL071W, strain lat1, active compounds read low 1.01 | S. cerevisiae deletion strains, locus YNL153C, strain GIM3, active compounds read low 1.02 | S. cerevisiae deletion strains, locus YNL183C, strain NPR1, active compounds read low 1.01 | S. cerevisiae deletion strains, locus YNL209W, strain ssb2, active compounds read low 1 | S. cerevisiae deletion strains, locus YNL233W, strain BNI4, active compounds read low 1.04 | S. cerevisiae deletion strains, locus YNL248C, strain rpa49, active compounds read low 1 | S. cerevisiae deletion strains, locus YNL250W, strain rad50, active compounds read low 1.01 | S. cerevisiae deletion strains, locus YNL271C, strain bni1, active compounds read low 1.01 | S. cerevisiae deletion strains, locus YNL298W, strain CLA4, active compounds read low 0.987 | S. cerevisiae deletion strains, locus YNL307C, strain MCK1, active compounds read low 0.987 | S. cerevisiae deletion strains, locus YNL322C, strain KRE1 (second series), active compounds read low 1.01 | S. cerevisiae deletion strains, locus YNR049C, strain mso1, active compounds read low 1 | S. cerevisiae deletion strains, locus YNR052C, strain pop2, active compounds read low 0.995 | S. cerevisiae deletion strains, locus YOL006C, strain TOP1, active compounds read low 1.25 | S. cerevisiae deletion strains, locus YOL012C, strain htz1 0.973 | S. cerevisiae deletion strains, locus YOL147C, strain pex11, active compounds read low 1 | S. cerevisiae deletion strains, locus YOR001W, strain rrp6, active compounds read low 0.986 | S. cerevisiae deletion strains, locus YOR061W, strain CKA2, active compounds read low 1.04 | S. cerevisiae deletion strains, locus YOR069W, strain VPS5, active compounds read low 1.01 | S. cerevisiae deletion strains, locus YOR070C, strain gyp1, active compounds read low 1.02 | S. cerevisiae deletion strains, locus YOR080W, strain dia2, active compounds read low 1.01 | S. cerevisiae deletion strains, locus YOR083W, strain WHI5, active compounds read low 1.03 | S. cerevisiae deletion strains, locus YOR106W, strain vam3, active compounds read low 1.01 | S. cerevisiae deletion strains, locus YOR136W, strain idh2, active compounds read low 1.01 | S. cerevisiae deletion strains, locus YOR144C, strain elg1, active compounds read low 1 | S. cerevisiae deletion strains, locus YOR184W, strain ser1, active compounds read low 1.04 | S. cerevisiae deletion strains, locus YOR231W, strain MKK1, active compounds read low 1.02 | S. cerevisiae deletion strains, locus YOR265W, strain rbl2, active compounds read low 1 | S. cerevisiae deletion strains, locus YOR270C, strain vph1, active compounds read low 1.05 | S. cerevisiae deletion strains, locus YOR290C, strain snf2, active compounds read low 1.01 | S. cerevisiae deletion strains, locus YOR316C, strain cot1, active compounds read low 1 | S. cerevisiae deletion strains, locus YPL051W, strain arl3, active compounds read low 1.05 | S. cerevisiae deletion strains, locus YPL078C, strain atp4, active compounds read low 1.01 | S. cerevisiae deletion strains, locus YPL106C, strain sse1, active compounds read low 1.01 | S. cerevisiae deletion strains, locus YPL240C, strain hsp82, active compounds read low 1.01 | S. cerevisiae deletion strains, locus YPL241C, strain CIN2, active compounds read low 1.01 | S. cerevisiae deletion strains, locus YPL256C, strain CLN2, active compounds read low 0.993 | S. cerevisiae deletion strains, locus YPR119W, strain clb2, active compounds read low 1 | S. cerevisiae deletion strains, locus YPR141C, strain kar3, active compounds read low 1 | S. cerevisiae deletion strains, locus YPR163C, strain tif3, active compounds read low 0.992 | S. cerevisiae deletion strains, locus YPR167C, strain met16, active compounds read low 1.01 | S. cerevisiae deletion strains, strain wtn01, active compounds read low 1.02 | S. cerevisiae strains, strain wild type, active compounds read low 1.03
